Only a selection was taken, and hits are over-represented in it overall.
GluA2 TARP mod: modulators of GluA2-stargazin AMPA receptor complexes, primary screen, cell-based, membrane potential dye; Voltage-dependent calcium channel gamma-2 subunit (Mus musculus) + Glutamate receptor 2 …; calls only at 30 µM; 40,000 tested, 3.5% active; HEK293 GluA2+stargazin, membrane potential dye (FDSS), glutamate EC50; hits were called plate by plate, in both directions; AID 1259245, 2017;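 active = any of four per-well response measures lying three or more SD from its plate-wide compound average, in either direction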
GIRK2 act: activators of NPY4-receptor-primed GIRK2 channels, summary, cell-based, HEK293, thallium flux; 34,000 tested, under 10 active; HEK293 GIRK2/NPY4 cells, thallium flux fluorescence; activation (% efficacy), % for hits at 37.5 µM;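 active = primary screen hit, no activity in plain HEK293 cells, and in GIRK2-only cells above 5% efficacy rising with concentration; inactive = the rest, including fluorescent compounds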;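 also: efficacy is normalized control-subtracted fluorescence 15 s after thallium addition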
Target sequence (P48051 whole entry, looked up): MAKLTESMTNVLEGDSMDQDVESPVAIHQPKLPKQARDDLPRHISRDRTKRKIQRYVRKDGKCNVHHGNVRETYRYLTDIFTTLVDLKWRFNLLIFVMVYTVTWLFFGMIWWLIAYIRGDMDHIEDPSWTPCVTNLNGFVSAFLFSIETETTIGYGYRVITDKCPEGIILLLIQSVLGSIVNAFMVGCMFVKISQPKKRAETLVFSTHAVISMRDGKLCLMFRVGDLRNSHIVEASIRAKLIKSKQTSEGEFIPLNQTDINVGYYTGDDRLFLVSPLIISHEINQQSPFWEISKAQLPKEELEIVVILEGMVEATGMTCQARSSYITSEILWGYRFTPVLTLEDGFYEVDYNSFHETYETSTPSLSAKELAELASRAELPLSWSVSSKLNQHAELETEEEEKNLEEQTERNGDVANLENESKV
* hit, by the source's call; i = inactive; . = not tested or not shown; + = active, no number; ! = a repeat was not active.

SMILES	GluA2 TARP mod	GIRK2 act
COC(=O)CCn1c(=O)c2c(nc3oc(C(C)(C)C)cn32)n(C)c1=O	i	.
COc1ccc2sc(N(CCN3CCOCC3)C(=O)c3cccc(F)c3)nc2c1	i	i
O=C(NCC(O)(c1ccccc1)C1CC1)c1nc2ccccc2s1 (centres undefined)	i	.
CC(=O)N1CCN(c2oc(-c3ccccc3)nc2S(=O)(=O)c2ccccc2)CC1	i	i
N#C/C(=C\c1ccc(O)cc1)c1nc2ccccc2s1	i	.
Cc1noc(C)c1S(=O)(=O)NC1(c2nc(-c3cnccn3)no2)CCCCC1	i	i
CCCC(=O)Nc1ccc(C(=O)N/N=C/c2c(C)[nH]c3ccccc23)cc1	i	.
O=C(Nc1ccc(F)c(Cl)c1)c1cc(C2CC2)n(C2CCS(=O)(=O)C2)n1 (centres undefined)	+	i
CCC(=O)N1CCCc2cc(NC(=O)c3ccc(OC)cc3)ccc21	i	.
CCCCS(=O)(=O)N1CCN(c2ccc(-n3nc(C)c(C)c3C)nn2)CC1	i	i
COCCn1nnn(-c2ccc(NC(=O)CCSc3ccccc3)cc2)c1=O	i	i
CCN(CC)C(=O)Cn1cc(C(=O)C(=O)N(Cc2ccccc2)C(C)C)c2ccccc21	+	.
Cn1c(=O)c2cc(C(=O)Nc3ccccc3F)sc2n(C)c1=O	+	i
CCNC(=O)CSc1nc(-c2ccccc2)c(NC(=O)CCc2ccc(OC)cc2)s1	i	i
CC(=O)Nc1cccc(NC(=O)c2cc3c(=O)n(C)c(=O)n(C)c3s2)c1	+	i
O=C(CSCc1ccccc1)NCC1CCN(C(=O)c2cc3ccccc3o2)CC1	i	i
COc1ccc(S(=O)(=O)N2CCSC2c2ccc(Br)cc2)cc1 (centres undefined)	i	.
CC1=NN(c2ccccc2)C(=O)C1C(=O)c1ccc(S(=O)(=O)N(C)C)cc1 (centres undefined)	i	i
Cc1nn(-c2ccccc2)c2ncc(C(=O)N3CCC(C(N)=O)CC3)c(Cl)c12	i	.
CCS(=O)(=O)c1ccc(CC(=O)N=c2sc3cc(F)cc(F)c3n2CCOC)cc1	i	.
Cc1cc(NC(=O)C(=O)NCc2ccccc2Cl)ccc1N1CCCC1=O	i	i
Cc1ccc(CN2C(=O)NC3(CCN(C(=O)Nc4ccc(F)c(Cl)c4)CC3)C2=O)cc1	+	i
Cc1cccc(NC(=O)c2ccc(N3C(=O)c4ccccc4C3=O)cc2)c1C	i	i
CN(C)CCCN(C(=O)c1ccno1)c1nc2ccc(Cl)cc2s1	.	i
COc1ccc(S(=O)(=O)N2CCCOC2CNC(=O)C(=O)NCc2cccnc2)cc1C (centres undefined)	i	.
SMILES	GluA2 TARP mod	GIRK2 act
O=C(Nc1c(Cl)cccc1Cl)C1CCCCC1	+	.
CC(=O)N1CCc2c(sc(NC(=O)c3ccc(S(=O)(=O)C(C)C)cc3)c2C(N)=O)C1	+	i
CCc1ccccc1NC(=O)N1CCN(c2ccc3nnc(-c4ccco4)n3n2)CC1	+	i
Cn1c(=O)c2cc(C(=O)NCCC(c3ccccc3)c3ccccc3)sc2n(C)c1=O	i	i
COC(=O)CSc1ccnc2c1c(=O)n(C)c(=O)n2C	+	i
O=C(NCC1CCN(C(=O)/C=C/c2ccco2)CC1)c1c(F)cccc1Cl	i	i
Cn1c(=O)c2ccc(C(=O)NC3CCCCC3)cc2n2c(SCC(N)=O)nnc12	+	i
CCOc1cccc2cc(C(=O)NCc3ccncc3)c(=O)oc12	+	i
OC(COc1ccc(-c2ccccc2)cc1)CN1CCN(c2ccccn2)CC1 (centres undefined)	i	.
Cc1ccc(NC(=O)c2ccc(S(=O)(=O)C(C)C)cc2)c(C(=O)c2ccccc2)c1	i	i
Cc1nn(C2CCS(=O)(=O)C2)c2nc(-c3ccco3)cc(C(=O)NCCc3ccc(F)cc3)c12 (centres undefined)	+	i
COc1ccc(NC(=O)Cn2cc(-c3ccccc3)c(N3CCOCC3)n2)c(OC)c1	i	i
COc1cccc(N2C(=O)CN(Cc3ccc4c(c3)OCO4)C3CS(=O)(=O)CC32)c1 (centres undefined)	i	i
O=C(CCCS(=O)(=O)c1ccccc1)N(Cc1ccccc1)Cc1ccccc1	i	i
COc1cc(NS(=O)(=O)c2ccc3c(c2)CCCC3)ccc1N1CCCCC1=O	+	i
CCOc1cccc2sc(NC(=O)c3c(C)cnn3C)nc12	.	i
COc1ccc(CCNc2cc(C)nc3c(-c4ccccc4OC)cnn23)cc1OC	+	i
COc1ccc(-c2noc(-c3c(C)cc(C)n(CC(=O)Nc4ccc(OC)c(Cl)c4)c3=O)n2)cc1	+	i
Cc1cccc(NC(=O)c2cc3c(=O)n(C)c(=O)n(C)c3s2)c1C	i	i
CCOC(=O)C1CCN(C(=O)c2snc(-c3ccc(OC)cc3)c2N)CC1	.	i
C=CCNC(=O)Nc1nc(C(=O)OCC)cs1	i	i
COCCN1CCC(CNC(=O)c2ccc(OC)c(OC)c2)CC1	.	i
O=C(Nc1cccnc1)c1ccc(S(=O)(=O)NCc2cccs2)o1	i	i
Cc1ccc(-c2cc(=O)n(CC(=O)NC3CCCC3)cn2)cc1	i	i
CC(C)c1ccc(NC(=O)c2sccc2N(C)S(=O)(=O)c2ccccc2)cc1	+!	i
SMILES	GluA2 TARP mod	GIRK2 act
CN(C)CCNc1cc(C(C)(C)C)nc2c(-c3ccccc3)cnn12	+	i
N=c1c(C(=O)NC2CCCC2)cc2c(=O)n3ccccc3nc2n1C1CCCC1	+	i
CC(NC(=O)c1ccc(S(=O)(=O)N2CCOCC2)o1)c1ccccc1 (centres undefined)	i	i
Cc1csc(C(=O)NCC2CCN(C(=O)c3cc4ccccc4o3)CC2)c1	+	i
O=C(CCCS(=O)(=O)c1ccccc1)Nc1nc2ccccc2s1	i	i
O=C(CC1=NS(=O)(=O)c2ccccc2N1)Nc1ccc(Cl)cc1	i	i
Cc1csc(C(=O)N2CC3CC2C(=O)O3)c1 (centres undefined)	i	i
CCOc1ccccc1NC(=O)NC1CCCC(O)C1 (centres undefined)	i	i
COc1ccc(C(=O)CSc2ccnc3c2c(=O)n(C)c(=O)n3C)cc1	i	i
CC(C)NC(=O)c1ccc(Cn2c(SCC#N)nc3ccccc3c2=O)cc1	i	i
COc1ccc(-c2ccc(N3CCC(C(=O)NCCc4c[nH]c5ccccc45)CC3)nn2)cc1	+	i
COc1ccc(Cl)cc1S(=O)(=O)N1CCN(S(=O)(=O)c2cc(Cl)ccc2OC)CC1	i	.
O=C(CSc1nc(=O)n(CC2CCCO2)c2c1CCCC2)Nc1ccc(F)cc1F (centres undefined)	+	i
O=C1CN(C(=O)c2nc(-c3cnccn3)no2)CCN1	i	i
O=C(Nc1ccc([N+](=O)[O-])cc1)C(=O)N1CCC(O)CC1	i	.
COc1ccc(NC(=O)CN2CCN(C(c3ccccc3)c3ccccc3)CC2)cc1	i	i

Compound activity deposited in PubChem BioAssay by several laboratories.
